Experimental findings from PubChem BioAssay (NCATS) are described below.

Records with an inconclusive call do not appear. A number with no mark means an inactive call. Active and inactive are the calls of the source. Unless noted, calls follow the shape of the full dose curve.

Test [1] is described as follows: qHTS for Inhibitors of the Functional Ribonucleoprotein Complex (vRNP) of Lassa (LASV) Arenavirus: LASV Primary Screen - GLuc reporter signal (AID 1347082; calls by dose curve; tested in HEK293 reporter line; also: nearly all actives have a fitted effect of over 60% in size; as to activity change, negative = inhibition: series mostly up to about 57 µM).
The nature of test [2]: qHTS for Inhibitors of the Functional Ribonucleoprotein Complex (vRNP) of Lassa (LASV) Arenavirus: Viability assay - alamar blue signal for LASV Primary Screen (AID 1347083; calls by dose curve; tested in HEK293 reporter line; also: nearly all actives have a fitted effect of over 80% in size; as to activity change, negative = reduced viability: series mostly up to about 57 µM). On the technique in general: Quantitative high-throughput screening tests each substance at several concentrations.
A short description of test [3]: qHTS for Inhibitors of the Functional Ribonucleoprotein Complex (vRNP) of Lymphocytic Choriomeningitis Arenaviruses (LCMV): Viability assay - alamar blue signal for LCMV Primary Screen (AID 1347085; calls by dose curve; tested in HEK293 reporter line; also: nearly all actives have a fitted effect of over 80% in size; as to activity change, negative = lower viability: series mostly up to about 57 µM).
Test [4] deals with Nucleoprotein (Lymphocytic choriomeningitis virus (strain Armstrong)) (UniProt P09992). Description: qHTS for Inhibitors of the Functional Ribonucleoprotein Complex (vRNP) of Lymphocytic Choriomeningitis Arenaviruses (LCMV): LCMV Primary Screen - GLuc reporter signal (AID 1347086). Also: nearly all actives have a fitted effect of over 70% in size. As to activity change, negative = inhibition: series mostly up to about 57 µM.
% is scaled to controls: 0 for no effect and ±100 for the full control effect; potency is read from the fitted curve at half-maximal effect.

Sequence of Nucleoprotein (Lymphocytic choriomeningitis virus (strain Armstrong)) (P09992 whole entry, looked up): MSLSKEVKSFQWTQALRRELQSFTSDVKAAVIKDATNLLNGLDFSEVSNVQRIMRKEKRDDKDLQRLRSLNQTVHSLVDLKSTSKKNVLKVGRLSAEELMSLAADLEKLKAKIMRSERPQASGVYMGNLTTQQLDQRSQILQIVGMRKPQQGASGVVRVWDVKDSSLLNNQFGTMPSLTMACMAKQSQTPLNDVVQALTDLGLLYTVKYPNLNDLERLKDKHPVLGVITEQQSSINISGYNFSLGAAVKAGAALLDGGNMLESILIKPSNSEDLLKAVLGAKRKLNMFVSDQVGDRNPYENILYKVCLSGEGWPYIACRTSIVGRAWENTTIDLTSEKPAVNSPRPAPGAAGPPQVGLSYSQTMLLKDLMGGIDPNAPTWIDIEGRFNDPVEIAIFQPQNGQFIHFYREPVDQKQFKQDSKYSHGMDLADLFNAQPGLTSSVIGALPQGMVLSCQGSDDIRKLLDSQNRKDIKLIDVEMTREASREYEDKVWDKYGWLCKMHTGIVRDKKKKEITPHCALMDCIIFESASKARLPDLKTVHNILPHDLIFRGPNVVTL

Regarding `CC(=O)OC1[C@H](Oc2c(O)c(C)c3c4c2[C@@H](C)CC[C@@H]4[C@@H](C)C[C@@H]3C=C(C)C)OC[C@@H](O)[C@@H]1O` (stereo not given in full), the Potency result in test [1], in test [2], in test [3] and in test [4] was “inactive” each time.
As to `CCCCCC(=O)OCC`, the Potency entry in test [1], in test [2], in test [3] and in test [4] was “inactive” each time.
As for `CN[C@H]1[C@@H](O[C@@H]2[C@H](O[C@@H]3[C@@H](O)[C@@H](O)[C@@H](N=C(N)N)[C@@H](O)[C@@H]3N=C(N)N)O[C@H](C)[C@@]2(O)C=O)O[C@@H](CO)[C@@H](O)[C@H]1O`, the Potency entry in test [1], in test [2], in test [3] and in test [4] was “inactive” in each case.
Consider `COc1ccc(CC(=O)c2ccc(OC3OC(CO)C(O)C(O)C3O)cc2O)cc1` (stereo not given), for which the Potency result in test [1], in test [2], in test [3] and in test [4] was “inactive” in each case.
Regarding `Cc1cc(CS(=O)(=O)c2ccccc2)cc(OCc2ccc(CN3CCC[C@H]3CO)cc2)c1`, the Potency entry in test [1], in test [2], in test [3] and in test [4] was “inactive” each time.
With `COC1=C(OC)[C@]23CCc4ccc(OC)c(OC)c4[C@]2(CCN3C)CC1=O`, the Potency result in test [1], in test [2], in test [3] and in test [4] was “inactive” each time.
Take `CC/C=C\CCCCCO`: the Potency entry in test [1], in test [2], in test [3] and in test [4] was “inactive” each time.
On to `COc1c(C)c2c(c(O)c1CC=C(C)CCC(=O)O)C(=O)OC2`, for which the Potency in test [1] was 6.11 µM (active); in test [2], 3.85 µM (active); in test [3] it was 13.7 µM (active); in test [4], 7.69 µM (active).
As for `CC1C2CC(CC2C2CCCC(O)C2)C1(C)C` (stereo not given), the Potency entry in test [1], in test [2], in test [3] and in test [4] was “inactive” throughout.
As to `COC(=O)c1cc2c([nH]c3ccccc32)c(C)n1`, the Potency entry in test [1], in test [2], in test [3] and in test [4] was “inactive” each time.
Consider `Cc1cc(O)c2c(c1)C(O)(C1OC(CO)C(O)C(O)C1O)c1cccc(O)c1C2=O` (stereo not given), for which the Potency entry in test [1], in test [2], in test [3] and in test [4] was “inactive” throughout.
Take `C=C1C[C@@]23CC4C5[C@@]6(C)C[C@H](O)C[C@@]57C2[C@H](O)[C@@H]1[C@H](O)[C@H]3[C@H]7N4C6`: the Potency result in test [1], in test [2], in test [3] and in test [4] was “inactive” throughout.
In the case of `CCCCC/C=C\C/C=C\C=C\[C@@H](O)C/C=C\CCCC(=O)O`, the activity change, negative = inhibition is -0.303% [at 0.757 µM] in test [1] and 14.7% [at 0.757 µM] in test [4]. Further, in test [2], the activity change, negative = reduced viability was 9.41% [at 0.757 µM]. Besides, the activity change, negative = lower viability in test [3] was 16.7% [at 0.757 µM].
In the case of `O=C(/C=C/c1ccc(O)cc1)OCc1occc(=O)c1O[C@@H]1OC(CO)[C@@H](O)[C@H](O)[C@@H]1O` (stereo not given in full), the Potency entry in test [1], in test [2], in test [3] and in test [4] was “inactive” throughout.
With `CC(=O)OC(C)c1ccccc1` (stereo not given), the Potency entry in test [1], in test [2], in test [3] and in test [4] was “inactive” throughout.
Consider `Cn1c(=O)c2[nH]c(=O)[nH]c2n(C)c1=O`, for which the Potency entry in test [1], in test [2], in test [3] and in test [4] was “inactive” each time.
With `CCCCCc1c2c(cc(O)c1C(=O)O)OC(=O)c1cc(C(=O)CCCC)c(OC)cc1O2`, the Potency result in test [1], in test [2], in test [3] and in test [4] was “inactive” in each case.
Consider `COc1cc2c3c(c1OC)C1(C=CC(=O)C=C1)CC3N(C(C)=O)CC2` (stereo not given), for which the Potency result in test [1], in test [2], in test [3] and in test [4] was “inactive” each time.
In the case of `COC(=O)c1ccc2c(c1O)C(=O)c1ccccc1C2=O`, the Potency result in test [1], in test [2], in test [3] and in test [4] was “inactive” each time.
Turning to `C=C(C)c1cc2c(ccc3ccc(=O)oc32)o1`, the Potency entry in test [1], in test [2], in test [3] and in test [4] was “inactive” throughout.
For the compound `CC(C)(COP(=O)(O)OP(=O)(O)OC[C@H]1O[C@@H](n2cnc3c(N)ncnc32)[C@H](O)[C@@H]1OP(=O)(O)O)[C@H](O)C(=O)NCCC(=O)NCCS`, the Potency result in test [1], in test [2], in test [3] and in test [4] was “inactive” each time.
In the case of `CC1(C)C2CC[C@]3(C)C(CC=C4[C@@H]5C[C@@](C)(CO)[C@@H](O)C[C@]56C[C@@H](OC6=O)[C@]43C)[C@@]2(C)CC[C@@H]1O` (stereo not given in full), the Potency result in test [1], in test [2], in test [3] and in test [4] was “inactive” throughout.
For the compound `CCCC/C=C/C=C\C=O`, the Potency entry in test [1], in test [2], in test [3] and in test [4] was “inactive” each time.
Turning to `Cc1cnnc2ccccc12`, the Potency result in test [1], in test [2], in test [3] and in test [4] was “inactive” each time.
As for `O=C/C=C/c1ccc(O)cc1`, the Potency result in test [1], in test [2], in test [3] and in test [4] was “inactive” throughout.
For the compound `C[C@@H]1C(=O)O[C@H]2[C@H]1CC[C@@]1(C)C(=O)C=C[C@@](C)(O)[C@H]21`, the Potency entry in test [1], in test [2], in test [3] and in test [4] was “inactive” throughout.
With `COc1ccc(C[C@@H](C)[C@@H](C)Cc2ccc(OC)c(OC)c2)cc1OC`, the Potency is 21.7 µM (active) in test [1], 6.11 µM (active) in test [2], 12.2 µM (active) in test [3] and 24.3 µM (active) in test [4].
On the same counts, the results for `COC1CC(C)C(OC)c2cc(O)cc(c2O)NC(=O)C(C)=CC=CC(C)C(OC(N)=O)C(C)=CC(C)C1OC` (stereo not given) are “inactive”, “inactive”, “inactive” and “inactive”.
On the same counts, the results for `COc1cc(OC)c2c(c1)C(=O)OC2` are “inactive”, “inactive”, “inactive” and “inactive”.
On the same counts, the results for `CCCCc1nc2ccccc2[nH]1` are “inactive”, “inactive”, “inactive” and “inactive”.
